Among all 59,000 compounds or so, about 6,200 (11%) were called active. Inconclusive results (about 9%) are left out. No stated cut-off is given here; in the data, active means max dye-equivalent concentration above about 10 nM; inconclusive means mostly about 1.1 nM to 9.6 nM; inactive means weaker than that. Shown is part of a subset that was picked to be rich in actives.
experiment: qHTS Assay for Spectroscopic Profiling in 4-MU Spectral Region; conditions: compound autofluorescence, 340/450 nm, 4-MU equivalents; hits give high values
Summary of the method: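 Intrinsic fluorescence at 340/450 nm (ex/em) was read after 15 min at room temperature in pH 8.0, 100 mM Tris. Each compound concentration expressed as 4-MU-equivalent concentration from a six-point 4-MU standard series on each plate.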

SMILES	max dye-equivalent concentration
CCOC(=O)c1cnc(-n2nc(C)cc2C)nc1-n1nc(C)cc1C	inactive
COCC(=O)N1CCC2(CCCN(c3ccccc3)C2)CC1	inactive
CC1CN(C(=O)CN2C(=O)NC(C)(c3ccccc3)C2=O)CC(C)O1 (stereo not given)	inactive
Cc1cc(C)n2nc(C(=O)Oc3ccc4c(c3)OCO4)nc2n1	inactive
O=C(c1ccco1)N1CCN(C(=O)c2ccc(COc3ccc(F)cc3)o2)CC1	inactive
Nc1ccc2[nH]cc(CCC(=O)O)c2c1	inactive
CC1=NCCN1S(=O)(=O)c1ccc(Br)c(C)c1	inactive
CC12CCC(C(=O)N3CCN(c4ncccn4)CC3)(c3nc4ccccc4nc31)C2(C)C (stereo not given)	inactive
Oc1ccc2nc(Cc3ccccc3)[nH]c2c1	inactive
COc1ccc2nc(N3CCCC(O)C3)c(C#N)cc2c1 (stereo not given)	170 nM (active)
COC(=O)c1ccc(C2C3=C(Nc4nnnn42)c2ccccc2OC3)cc1 (stereo not given)	59 nM (active)
COc1ccc(Oc2ncc3nc(-c4ccc(F)cc4)c(=O)n(C)c3n2)cc1	inactive
CCCCN(C)Cc1c(C)[nH]c2ccc(Cl)cc2c1=O	inactive
COc1ccc(OC)c2c(N)c(C#N)c(C(F)(F)C(F)(F)F)nc12	140 nM (active)
Cc1ccc(C(C)C)c(OCc2nnc(SCC(=O)Nc3nccs3)n2C)c1	inactive
COC(=O)c1ccc(Oc2nc(NC(C)C)nc(SC)n2)cc1	inactive
CCCCOc1ccc(-c2ncc(C(=O)OCC)c(N)n2)cc1	inactive
CCOCCCNC(=O)c1c[nH]c2cc(C)ccc2c1=O	inactive
C#CCN1C(=O)C(O)(CC(=O)c2cc(OC)ccc2OC)c2ccccc21 (stereo not given)	13 nM (active)
CC(=O)N1CCN(C(=O)Nc2cccc(C(F)(F)F)c2)CC1	inactive
COc1ccc(N2C(=O)CC(N3CCC(C(N)=O)CC3)C2=O)cc1 (stereo not given)	inactive
Cc1ccc2nc(NCCCNC(=O)c3cnccn3)c(C#N)cc2c1	160 nM (active)

SMILES	max dye-equivalent concentration
Cc1ccc(-n2nc3cc(Cl)c(NC(=O)c4ccco4)cc3n2)cc1	54 nM (active)
CCOC(=O)c1sc(N(Cc2ccccc2)C(=O)CN2C(=O)CN(C)C2=O)nc1C	inactive
Cc1noc(COc2ccccc2OCC(O)CNC(C)(C)C)n1 (stereo not given)	inactive
COc1cc(NC(=O)N2CCOCC2)cc(OC)c1	inactive
Cn1cccc1C(=O)Nc1nccs1	inactive
COc1ccc(-c2cc(C(F)(F)F)nc(SCCC(=O)NCc3ccco3)n2)cc1	inactive
O=C(CN1CCOCC1)N1CCCc2c1c(=O)oc1ccc(OCc3ccccc3)cc21	45 nM (active)
c1ccc2[nH]c(NCCN3CCOCC3)nc2c1	inactive
CCOc1ccccc1-n1c(SCC(=O)NCc2ccco2)nnc1-c1ccncc1	inactive
COc1cccc(Cn2c(=O)c(-c3cc(F)cc(F)c3)nc3cnc(OC)nc32)c1	inactive
COc1ccccc1C(=O)NCCn1cc(SCC(=O)NCc2ccco2)c2ccccc21	inactive
COc1cc(C2C3C(=O)N(c4ccccc4)C(=O)C3ON2c2ccccc2)ccc1O (stereo not given)	inactive
O=C(O)C1CC(=O)N(Cc2cccnc2)C1 (stereo not given)	inactive
CC1(C)SC2c3ccccc3C(=O)N2[C@@H]1C(=O)NCc1ccco1 (stereo not given in full)	inactive
COc1ccc(Cl)cc1NC(=O)C1CC(=O)N(c2ccc(F)cc2)C1 (stereo not given)	inactive
Cc1cc(NC(=O)COC(=O)c2ccc(F)c(S(=O)(=O)N3CCOCC3)c2)no1	inactive
CC(=O)Nc1nonc1-c1nc2ccccc2n1Cc1ccccn1	inactive
COc1ccc(C(CC(=O)O)NC(=O)Cc2ccccc2)cc1 (stereo not given)	inactive
Cc1cc(C)n(C(=O)c2ccc(S(=O)(=O)N3CCCC3)cc2)n1	inactive
O=C(COc1ccccc1F)NC1CC1	inactive
Cc1cccn2c(=O)c3cc(C#N)c(=NC(=O)c4cccnc4)n(CC4CCCO4)c3nc12 (stereo not given)	3400 nM (active)
COCCn1c(-c2ccc(OC)c(OC)c2)nc2ccccc21	inactive

SMILES	max dye-equivalent concentration
COC(=O)COc1ccc(S(=O)(=O)Nc2ccc(NC(C)=O)cc2)cc1	inactive
O=C(Nc1nc2cc3c(cc2s1)OCCO3)c1cccc(S(=O)(=O)N2CCOCC2)c1	18 nM (active)
COc1ccc(Cl)cc1NC(=O)c1oc(C)nc1C	15 nM (active)
O=C1C(=O)N(CCN2CCOCC2)C(c2ccccn2)/C1=C(/O)c1ccc(Cl)cc1 (stereo not given)	inactive
O=C(CNS(=O)(=O)c1ccc(Br)s1)NCc1ccc2c(c1)OCO2	inactive
CCOc1ccc(-n2c(SC(C)C(=O)OC)nc3c(c2=O)SCC3)cc1 (stereo not given)	inactive
O=C(NCCC1=CCCCC1)C1CCN(Cc2cnn(-c3ccccc3)c2-n2cccc2)CC1	inactive
Cc1ccn2cc(-c3nonc3C)cc2c1	inactive
COc1ccc(OCCCON2C(=O)c3ccccc3C2=O)cc1	inactive
CC1CCc2c(sc(NC(=O)c3ccc(Cn4cc(Br)cn4)o3)c2C(N)=O)C1 (stereo not given)	100 nM (active)
O=C(NCc1ccc(Cl)cc1)c1cc2c(nc3sccn32)s1	inactive
Fc1ccc2[nH]c3c(N4CCSCC4)ncnc3c2c1	47 nM (active)
CN1CCC2(CC1)CCN(S(=O)(=O)c1ccccc1)CC2	inactive
O=c1c2cc3c(=O)n(CC4CCCO4)c(=O)c3cc2c(=O)n1CC1CCCO1 (stereo not given)	inactive
Cc1cccn2c(=O)c3cc(C#N)c(=O)n(CCCN4CCOCC4)c3nc12	8300 nM (active)
CCOC(=O)CSc1nnc(CNc2ccc(F)cc2)o1	inactive
COc1ccc2c(c1OC)C(=O)OC2c1c(O)nc(SC)n(-c2ccccc2)c1=O (stereo not given)	inactive
COc1ccc(CNC(=O)C2CCN(S(=O)(=O)N3CCOCC3)CC2)cc1	inactive
COCCn1c(=O)c(-c2cccs2)nc2cncnc21	74 nM (active)
Cc1ccc(S(=O)(=O)Cn2nnnc2CN2CCN(Cc3ccc4c(c3)OCO4)CC2)cc1	inactive
O=c1c(-c2ccc(F)cc2)nc2cnc(N3CCNCC3)nc2n1Cc1cccs1	15 nM (active)
COC(=O)[C@H](CCSC)NC(=O)Nc1ccc(OC)cc1	inactive

SMILES	max dye-equivalent concentration
O=C(CSc1nnc(-c2ccco2)n1Cc1ccccc1)NC(=O)NCc1ccco1	inactive
NC(=NC(=O)c1ccccc1)C1=C(O)CCC1=O	inactive
c1ccc2c(Nc3ccncc3)nc(-c3ccc4c(c3)OCO4)nc2c1	19 nM (active)
CCOC(=O)c1[nH]c2ccc(OC)cc2c1NC(=O)N1CCOCC1	130 nM (active)
COc1cccc(Oc2ccc(N)cc2)c1	inactive
COc1ccc(CCn2nnnc2C(c2ccccc2)N2CCN(C)CC2)cc1OC (stereo not given)	inactive
Cc1ccc(S(=O)(=O)NC(=O)NN2C[C@H]3CCC[C@@H]3C2)cc1	inactive
CC(=O)Nc1ccc(S(=O)(=O)N2CCN(CCCOc3cc(C)ccc3C)CC2)cc1	inactive
O=C(CC1NCCNC1=O)Nc1ccc(Oc2ccccc2)cc1 (stereo not given)	inactive
Cc1cc(N2CCN(Cc3ccc4c(c3)OCO4)CC2)n2ncnc2n1	inactive
CC(C)CNC(=O)C1CCCN(S(=O)(=O)c2ccc(-n3cnnn3)cc2)C1 (stereo not given)	inactive
O=C(NCc1ccco1)c1cc2sccc2n1Cc1ccc(F)cc1	inactive
O=S(=O)(/C=C/c1ccccc1)NCCc1ccccn1	inactive
Cc1ccc(C(=O)OCC(=O)NCc2ccc3c(c2)OCO3)s1	inactive
CCn1c(COc2ccc(OC)cc2)nnc1SCC(=O)Nc1cc(OC)ccc1OC	inactive
c1ccc2c(Nc3ccncc3)nc(-c3ccoc3)nc2c1	inactive
COCCCNC(=O)CSc1nc2ccc(N3CCOCC3)cc2c(=O)n1CCc1ccccc1	54 nM (active)
CSc1nsc(SC)c1NC(=O)OC1CCCCC1	inactive
CCOC(=O)c1cc(NC(=O)c2cccnc2)cc(C(=O)OCC)c1	inactive
COc1cc(NS(=O)(=O)c2ccc(NC(C)=O)cc2)cc(OC)c1	inactive
Cc1cc(Cl)c(S(=O)(=O)NCc2cccnc2)cc1OCC(N)=O	inactive
COc1ccc(-n2c(SCC(=O)Nc3ccc4c(c3)OCO4)nnc2C(C)N2CCCCC2)cc1 (stereo not given)	inactive

SMILES	max dye-equivalent concentration
CCCCCN(C(=O)NC(=O)Nc1ccccc1OC)S(C)(=O)=O	inactive
COc1ccc(-c2c3c(=O)n(C)c(=O)n(C)c3cn2-c2cccc(OC)c2)cc1	12 nM (active)
CCCOC(=O)C1=C(C)NC2=C(C(=O)C(C(=O)OC)C(C)C2)C1c1ccc(N(C)C)cc1 (stereo not given)	23 nM (active)
CCC(c1nnnn1Cc1ccco1)N(Cc1cc2cc(OC)ccc2[nH]c1=O)C1CCCCC1 (stereo not given)	22 nM (active)
Cn1c(Cc2csc(N)n2)nnc1SC/C=C/c1ccccc1	inactive
CC(=O)Nc1ccc(N2CCOCC2)c(C(=O)Nc2cccc(C)c2)c1	inactive
CNc1nc(-c2ccccc2OC)nc2ccccc12	inactive
O=C(C1CCCO1)N1CCC(c2nc3ccccc3[nH]2)CC1 (stereo not given)	inactive
O=CN1CCN(C2CC(=O)N(c3ccc4c(c3)OCO4)C2=O)CC1 (stereo not given)	inactive
COc1cc2nc(N3CCN(C(=O)[C@@H]4CCCO4)CC3)nc(N)c2cc1OC	890 nM (active)
CCOc1ccc(CCNC(=O)C2CCN(c3ccc(N4CCOCC4)nn3)CC2)cc1OCC	410 nM (active)
O=C(NC1(C(F)(F)F)N=C2SCCN2C1=O)c1ccco1 (stereo not given)	inactive
CCOc1ccccc1C(=O)NCCCn1ccnc1	inactive
O=C(OC(C(=O)NC1CCCC1)c1ccc(F)cc1)c1ccno1 (stereo not given)	inactive
O=C(CN1C(=O)CCS(=O)(=O)c2ccccc21)NCc1ccc(F)cc1	inactive
CC(C)OCCCNc1nc2c(c(=O)n(Cc3ccccc3F)c(=O)n2C)n1C	inactive
O=C(O)[C@@H](O)Cc1ccccn1	inactive
CN1CCCC(OC(=O)COc2ccc(Br)cc2)C1 (stereo not given)	inactive
Cc1cc(C)nc(SCc2nnc(SCC(=O)OC3CCCCC3)o2)n1	inactive
COC(=O)CCSc1nccn1Cc1ccccc1	inactive
CN1[C@H]2CC(OC(=O)[C@@H](CO)c3ccccc3)C[C@H]1[C@H]1O[C@H]12 (stereo not given in full)	inactive
COc1cccc(CN2C(=O)CCC2(C)C(=O)NC2CCCCCC2)c1 (stereo not given)	inactive

From PubChem BioAssay AID589 (National Center for Advancing Translational Sciences (NCATS), 2007)
